Measurements as given in PMC10163288.
These entries were drawn from the full list. The true hit rate is not given. Values without a mark were called inactive.

B1: il2ra_site1_2b5i_normal_mot_2cbe48e66a1f39b3fed734b245ab0a04_0001_000000015_0001_17_31_H_._HHH_b2_00019_0001_0000500012_0000001_0_af2pred_dldesign_0_af2pred (protein)
chain: SSSSSSDAEAEVERLLEEARKVNPEEAEKLLFKALVVAWAAKDPALVARVEAEAKRLLSSSSSSS
B2: il2ra_site2_3nfp_sap_25_mot_HHH_b2_07498_000000293_0001_1_14_H_._HHH_b1_01574_0001_0000100004_0000001_0_0001_af2pred_0001_1_af2pred_swapped (protein)
chain: SSSSSDEELLEEAKRLLEEGNLEEAFRVLAEAASEAIELGDEELAHEIAALAIEVAEKLGSSSSS
B3: il2ra_site1_1z92_sap_9_mot_HHH_b1_04604_af2_000000029_0001_42_56_H_._3020bb65e3c0c4c1750efda2a61ed53f_0001_1_af2_0001_0000300015_0000001_0_0001 (protein)
chain: SEEYLEEQLRRKLELGNIEDAARALFKFIAAAAGDPEQAEEFLEELLKRAGVPPEVIEKILEEAK
B4: il2ra_site1_2b5i_normal_mot_HHH_b2_00231_000000175_0001_20_36_H_._HHH_b2_07547_0001_0000100002_0000001_0_af2pred_0001_af2pred (protein)
chain: SSSSDVWELYLRASRLFLRGNPEEAERLLEEAIELAERLGDPEIAKQLEEMLRHVRRSLSSSSSS
B5: il2ra_site2_3nfp_sap_20_mot_ce0e691d864d74cc0dee145e42b7b696_0001_1_af2_000000051_0001_34_49_H_._HHH_b1_03816_af2_0001_0000500031_0000001_0_0001 (protein)
chain: SSSSSDEEKLEEARELYEEGNPEEARKILLHLVSEAEEKGDRELLFRIMALANEVAAALISSSSS
B6: il2ra_site2_3nfp_normal_mot_HHH_b1_05918_af2_000000127_0001_23_40_H_._HHH_b1_07797_0001_0000400047_0000001_0 (protein)
chain: SSSSSEAEEYLRAALLLAELALREGDEENARRSLELAIQLAEHKGNPELLEELEELLEEINSSSS
B7: il2ra_site1_3nfp_sap_8_mot_119b7766384adbe86006a62bce89dba1_0001_af2_000000092_0001_18_32_H_._HHH_b2_02632_0001_0000300007_0000001_0_0001 (protein)
chain: SSSSDARELLFEAAEILDELAERGDHEELKRFAEEVIEELEELGNRQAARMIRWLVERALSSSSS
B8: il2ra_site2_3nfp_sap_22_mot_HHH_b2_08245_000000023_0001_41_55_H_._HHH_b2_07283_0001_0000300027_0000001_0_0001 (protein)
chain: SSSSDVEERIEELLKEIEELLEKGDPEEAERLLLEVALLAWETGDFEAFAAVTRLLERVQSSSSS
B9: il2ra_site1_2b5i_sap_18_mot_89dc1dc23437faef961419e82e151d9c_0001_af2_000000202_0001_15_32_H_._9f08b0091ee0dae2b2d48aa630d4ec63_0001_1_0001_0000400022_0000001_0 … (protein)
chain: SSSSSIEELLEAMLELAEELIENGNPEEARAILLLARRAARAHGNPEYVKELERLLRELLSSSSS
B10: il2ra_site2_3nfp_normal_mot_HHH_b1_05158_000000192_0001_1_17_H_._HHH_b1_05195_0001_0000600013_0000001_0_af2pred_0001_af2pred (protein)
chain: SSSSSSDSELTFLLILLEALLEEVDDPEIRELLEEALEELREKKDPEIARKVLKEASEYLSSSSS
B11: il2ra_site2_3nfp_sap_26_mot_HHH_b1_00015_000000185_0001_19_35_H_._HHH_b2_06138_0001_0000600047_0000001_0_0001_af2pred_0001_af2pred (protein)
chain: SSSSSSDEEEEVEKLLEEAKHIEDEFELYAVLADAARIAFELKDEELRRLVKEVRHELSSSSSSS
B12: il2ra_site1_1z92_normal_mot_HHH_b1_08597_af2_000000202_0001_42_56_H_._6e12af4a48b4634929ba45889b8be782_0001_0001_0000600034_0000001_0 (protein)
chain: NVEWAIENLERLARLQGNPEVERVLRRVLELLKKNEEEAEEFLEELVRELGDKLLRLLLRMLKTA
B13: il2ra_site1_1z92_sap_14_mot_1581cc1c700002558836ca695aafbf97_0001_1_af2_000000099_0001_17_32_H_._d5167a162c519d043ddc16d89768c28c_0001_1_0001_0000100008_0000001 … (protein)
chain: SLEEEIERALKEAGVPPEEIEAIKRDIRRTQEFGIPPRSIALAVLRALKSHDEELAERVEELLRK
B14: il2ra_site1_1z92_normal_mot_HHH_b2_05238_af2_000000252_0001_38_55_H_._HHH_b1_01495_af2_0002_0000300012_0000001_0_af2pred_0001_af2pred_1 (protein)
chain: SSSSSKEESLELAERAARRAIEAGNERSARRLLKFVIEAAEELGNEELLEELEELLERLESSSSS
B15: il2ra_site2_2erj_sap_29_mot_dcd9809507f71d420582ead1f1e1bbb3_0001_000000226_0001_37_50_H_._HHH_b1_02896_af2_0001_0000500038_0000001_0_0001 (protein)
chain: SSSSSSLHELYELANRLMHALSNGDEELLEELLEELEELAKELQSDTAREIVENIRRRLSSSSSS
B16: il2ra_site1_1z92_sap_17_mot_c66c727fe7b11027095aa3ef302aaf37_0001_000000167_0001_38_52_H_._665b9007e6d0b9979c9b0c82f83b8fcc_0001_0001_0000200023_0000001_0_0001 (protein)
chain: SSSSDSRERIEELAEFLARDIKMTGNPWARRLLELLLEKAEKLGDEELREIIEQLLEELRSSSSS
B17: il2ra_site1_3nfp_sap_16_mot_HHH_b1_00461_af2_000000238_0001_1_17_H_._HHH_b2_08025_0001_0000300024_0000001_0_0001_af2pred_0001_af2pred_swapped (protein)
chain: SSSSSRILRFLEELARKAFERNDKKQLEAILKLIRKAAKQFKDEEVEELLELVEELLKKLSSSSS
B18: il2ra_site2_2erj_normal_mot_HHH_b1_05204_000000269_0001_1_15_H_._HHH_b1_00954_0001_0000200014_0000001_0_1_af2pred_0001_af2pred (protein)
chain: SSSSDLEEELRRLLEELEELVKEGDEKKFMEVALRVAKLVIENNDEEAAKLLLRLLRELRSSSSS

What follows are binders tested against il2ra, P01589 (assay: yeast display titration).
Sequence of il2ra, P01589 (P01589 whole entry): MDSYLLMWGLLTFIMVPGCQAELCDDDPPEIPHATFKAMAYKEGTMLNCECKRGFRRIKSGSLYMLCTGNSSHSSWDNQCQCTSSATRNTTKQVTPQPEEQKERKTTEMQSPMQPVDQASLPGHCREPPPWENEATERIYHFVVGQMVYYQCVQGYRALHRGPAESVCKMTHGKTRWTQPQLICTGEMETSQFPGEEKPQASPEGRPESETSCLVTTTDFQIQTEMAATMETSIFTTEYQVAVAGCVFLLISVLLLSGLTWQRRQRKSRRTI

Row | Binder | apparent Kd
1 | B1 | no binding seen
2 | B2 | no binding seen
3 | B3 | no binding seen
4 | B4 | no binding seen
5 | B5 | no binding seen
6 | B6 | no binding seen
7 | B7 | no binding seen
8 | B8 | no binding seen
9 | B9 | no binding seen
10 | B10 | no binding seen
11 | B11 | no binding seen
12 | B12 | > 311 nM
13 | B13 | no binding seen
14 | B14 | no binding seen
15 | B15 | no binding seen
16 | B16 | no binding seen
17 | B17 | no binding seen
18 | B18 | no binding seen
